FBW7 activator: FBW7 E3 ligase activators, primary screen, biochemical, AlphaScreen, human; AID 1259310, 2017; 650,000 compounds, 0.13% hits; normalized activity (activation), % at 26.1 µM; AlphaScreen FBW7–phospho-cyclin E peptide binding, activator screen; F-box/WD repeat-containing protein 7 (Homo sapiens), Q969H0; in the data active = normalized activity above about 1.9%;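 note: purified mutant Fbw7 with reduced substrate affinity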
TEAD-YAP inh: TEAD-YAP interaction inhibition, primary screen, TEAD-YAP interaction inhibitor project, luminescence, HEK-TIYL cells | 640,000 compounds, 1.4% hits | TEAD-Gal4/YAP UAS-luciferase luminescence | AID 1259422, 2018 | inhibition, % at 9.12 µM; in the data active = inhibition above about 32%;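 note: 0% = median of test compound wells and 100% = reference inhibitor wells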
MITF primary: MITF inhibitors, primary screen, biochemical, AlphaScreen, human; Microphthalmia-associated transcription factor (Homo sapiens), O75030; AlphaScreen MITF homodimerization, bead proximity signal; inhibition, % at 2.6 µM; 650,000 compounds, 0.91% hits; in the data active = inhibition above about 50%;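 note: 0% = vehicle wells with protein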
Target sequence (O75030 whole entry, looked up): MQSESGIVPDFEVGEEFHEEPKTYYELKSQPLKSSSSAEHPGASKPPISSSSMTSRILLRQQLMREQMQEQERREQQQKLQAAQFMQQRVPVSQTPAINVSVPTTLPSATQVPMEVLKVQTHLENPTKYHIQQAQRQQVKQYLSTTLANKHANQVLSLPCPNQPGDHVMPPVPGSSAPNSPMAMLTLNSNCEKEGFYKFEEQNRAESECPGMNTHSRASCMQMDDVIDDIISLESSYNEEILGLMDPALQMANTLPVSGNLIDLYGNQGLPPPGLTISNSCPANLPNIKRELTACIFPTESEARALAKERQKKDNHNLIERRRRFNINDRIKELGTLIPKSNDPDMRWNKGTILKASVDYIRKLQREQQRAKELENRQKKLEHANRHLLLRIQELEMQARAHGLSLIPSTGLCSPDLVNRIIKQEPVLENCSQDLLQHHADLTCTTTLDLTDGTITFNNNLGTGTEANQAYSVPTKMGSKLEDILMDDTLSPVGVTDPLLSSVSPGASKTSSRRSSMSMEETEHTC
GPR151 ag: activators of human GPR151, primary screen, cell-based, PathHunter beta-arrestin, luminescence; G-protein coupled receptor 151 (Homo sapiens), Q8TDV0; PathHunter beta-arrestin GPR151 cells; activation, % at 11.2 µM; 650,000 compounds, 1% hits; in the data active = activation above about 4.9%;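 note: 0% = median of compound wells and 100% = cells with positive control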
MITF inh conf: MITF inhibitors, retest of hits, confirmation, biochemical, AlphaScreen, triplicate. shares compounds with MITF primary. AlphaScreen MITF homodimerization, biotin/His-MITF beads. inhibition, % at 2.6 µM. 4,700 compounds, 16% hits;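 active = inhibition above a cutoff derived from the DMSO control wells, cut at about 28% in these data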;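 note: 0% = MITF dimer wells with DMSO only; inhibitors lower the bead chemiluminescence by keeping MITF from dimerizing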
AlphaScreen DR: AlphaScreen optical interference compounds, dose response, counter-screen, biochemical, HTS; shares compounds with MITF primary; AlphaScreen optical interference counterscreen, cell-free; IC50, µM; 480 compounds, 6% hits; AID 1259373, 2018; call rule not given here
AlphaScreen intf2: AlphaScreen optical interference compounds, counter-screen for MITF inhibitor project, biochemical, triplicate; 4,700 compounds, 7.6% hits; shares compounds with MITF primary; LysRS AlphaScreen counterscreen, signal interference; inhibition, % at 2.6 µM;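 active = inhibition above a cutoff derived from the DMSO control wells, cut at about 30% in these data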
* = called active by the depositor; . = no result given. A selection: hits, their analogues and other compounds. The true share with any hit is near 3.4%.

SMILES	FBW7 activator	TEAD-YAP inh	MITF primary	GPR151 ag	MITF inh conf	AlphaScreen intf2	others
COc1cccc(C(=O)N2CCN(Cc3ccc(OC)c(Br)c3)CC2)c1	0	-7	52*	0	11	14
CC(=O)c1cccc(-c2ccc(/C=C3\C(=O)NC(=O)C(C#N)=C3C)o2)c1	0	3	19	0	.	.
COc1ccc(C(=O)COC(=O)CCC(=O)N(c2ccccc2)c2ccccc2)cc1	0	10	10	-1	.	.
O=C(Nc1ccc2oc(-c3ccc(F)cc3Cl)nc2c1)c1ccccc1	0	-6	11	1	.	.
CCOc1ccc(N2C(=O)CN=C2Nc2ccc(F)cc2)cc1	0	3	17	0	.	.
COc1ccc(C2/C(=C(/O)c3ccc(C)cc3)C(=O)C(=O)N2CC(C)O)cc1OC (configuration not stated)	0	5	68*	0	8	-3
COc1ccc(CNC(=O)CCc2c(C)nc3c4c(C)cc(C)nc4nn3c2C)cc1	0	-4	1	0	.	.
C1=CC2CC1CC2CN1CCN(Cc2ccc3c(c2)OCO3)CC1 (configuration not stated)	0	-17	58*	-1	-5	-3
COc1ccc(CCNC(N)=S)cc1OC	0	-6	63*	0	6	-1
NC(=O)C1CCN(C(c2ccccc2Cl)c2nnnn2Cc2ccc(F)cc2)CC1 (configuration not stated)	0	-54	11	0	.	.
CCOC(=O)c1c(NC(=O)c2ccncc2)sc(C)c1-c1ccc(Cl)cc1	0	1	-1	0	.	.
O=C(C1CCCN(Cc2ccc(Br)cc2)C1)N1CCCCC1 (configuration not stated)	0	12	60*	0	7	-3
Cc1nc(NCCCn2ccnc2)c2ccccc2n1	0	9	8	0	.	.
CCOC(=O)c1sc(NC(=O)c2ccccc2)nc1C	0	-59	-1	-1	.	.
Cc1cc(=O)n2nc(N3CCCC(C(=O)N4CCN(c5ccccc5)CC4)C3)sc2n1 (configuration not stated)	0	2	10	0	.	.
CC(C(=O)N1CCCC1)N1CCN(C(c2ccccc2)c2ccccc2)CC1 (configuration not stated)	0	1	85*	-2	5	15
COc1ccc(/C=N/NC(=O)c2ccccc2O)c2ccccc12	0	-18	8	5	.	.
O=[N+]([O-])c1ccc(CN2CCN(CC3CC4C=CC3C4)CC2)cc1 (configuration not stated)	0	4	63*	0	12	15
O=C(NCc1ccccc1)N1CCN2C(=O)[C@@H]3CSCN3C(=O)[C@H]2C1	0	2	75*	-1	75*	-5	AlphaScreen DR=>6.5
O=C(CC(NCc1ccccn1)C(=O)O)Nc1cccc(Cl)c1 (configuration not stated)	-1	-8	112*	-1	84*	100*
CC1=NC(=S)C2C(=O)O/C(=C/c3ccc(-c4cccc([N+](=O)[O-])c4)o3)C2=C1 (configuration not stated)	0	-5	53*	-1	34*	24
CN1C(=O)c2ccc(NC(=O)COc3ccc(Cl)cc3)cc2C1=O	0	-2	-8	0	.	.
O=[N+]([O-])c1cc(CN2CCN(c3cccc(C(F)(F)F)c3)CC2)c(O)c2ncccc12	0	20	19	-1	.	.
O=C(CN1CCN(Cc2nc(-c3ccco3)cs2)CC1)NCCc1ccccc1	0	3	76*	-1	14	12
COc1ccc(CCN(CCC(=O)O)CCC(=O)O)cc1OC	0	1	58*	-1	-13	-3
SMILES	FBW7 activator	TEAD-YAP inh	MITF primary	GPR151 ag	MITF inh conf	AlphaScreen intf2	others
COc1cccc(C(=O)N2CCN(Cc3cccc(Cl)c3)CC2)c1	0	13	52*	0	50*	18
COc1ccc(C(=O)Nc2cc(-c3nc4cc(C)ccc4o3)ccc2Cl)cc1Br	0	-31	59*	-1	6	14
CCCOc1cccc(OCCN2CCN(CC)CC2)c1	1	0	79*	4	9	13
Cc1nnc(N/N=C/c2ccccc2)[nH]c1=O	0	-4	-7	0	.	.
CC1CCCN(C(=O)C2CCN(Cc3cccc(Br)c3)CC2)C1 (configuration not stated)	1	6	62*	0	-7	-2
CC[C@@H]1NC(=O)[C@@H]2C[C@H](NC(=O)c3ccc(Cl)c(Cl)c3)CN2C1=O	0	1	19	1	.	.
CCN(CC)C(=S)NC(=O)/C=C/c1ccco1	0	-13	52*	1	73*	1	AlphaScreen DR=>6.5
CCn1c2ccccc2c2cc(CN3CCN(C(=O)c4cccnc4)CC3)ccc21	0	-4	58*	0	3	3
CCOC(=O)N1CCN(C(=O)c2ccc(N3CCC(N4CCCC(O)C4)CC3)cc2)CC1 (configuration not stated)	0	4	-5	0	.	.
CCN1C=CC(=C(/C=C2\C=CC=CC2=O)CS(=O)(=O)O)C=C1	0	3	65*	0	3	-1
C#CCNCC(O)COc1ccc(OCC)cc1 (configuration not stated)	0	-21	66*	-1	3	7
CCN1CCN(CCCCOc2ccc(C)cc2C)CC1	0	-5	59*	0	3	8
COc1ccc(CCNC(=O)c2cc(Nc3ccnn3C)nc3ccccc23)cc1	0	-4	69*	-2	0	-2
Cc1nc(C)n(-c2ccc(Nc3nccc(-c4noc(C)c4-c4cn[nH]c4C)n3)cc2)n1	-1	32	0	2	.	.
C=CCn1c2ccccc2n2cc(-c3ccccc3)nc12	1	-12	10	-2	.	.
C/C(=N\NC(=O)c1cccc(Cl)c1)c1ccc([N+](=O)[O-])o1	1	-13	19	-1	.	.
O=C(CSc1ccc(-c2ccccn2)nn1)c1ccccc1	-2	-44	53*	0	88*	100*
COc1cc(OC)c(OC)cc1CN1CCN(Cc2ccccc2F)CC1	0	-2	77*	0	3	12
CC(C)N(CCNc1nc(Nc2ccncc2)nc2c1ncn2-c1ccsc1)C(C)C	0	2	-2	-1	.	.
COc1ccccc1N1CCN(C2CCCN(C3CCC3)C2)CC1 (configuration not stated)	0	-2	12	1	.	.
COc1ccc(CN(C)CCc2ccccn2)cc1OCc1ccccc1	0	-14	62*	2	4	23
CN1CCC(N(C)CC(O)COC(c2ccc(F)cc2)c2ccc(F)cc2)CC1 (configuration not stated)	0	3	60*	-1	-11	4
O=C(Nc1cccc(C(F)(F)F)c1)NC1(C(F)(F)F)Oc2ccc(Cl)cc2O1 (configuration not stated)	0	-23	9	0	.	.
CCc1ccc(NC(=O)CSc2nnc(-c3ccncc3)n2CCCN(C)C)cc1	0	3	88*	-1	8	12
